Results taken from PubChem BioAssay (NCATS).
Several values for one entry are separate records, joined by “and”; a condition that tells them apart may be missing. Identical values can stand only once. Records with an inconclusive call do not appear. Activity calls are given as the source filed them. Unless noted, the call rests on the fitted dose curve; in most records, active means well fitted curve in the direction sought with a large enough effect; inconclusive means small, poorly fitted or top-dose-only effect, or another doubt; inactive means no such curve, though single readings can be large; an effect the other way counts as inactive or inconclusive.

Assays:
[1] = qHTS assay for small molecule disruptors of the mitochondrial membrane potential - 1 hr assay (AID 651754; calls by dose curve; further: on the % scale 0 is the no-effect control and ±100 the full control effect; nearly all actives have a fitted effect of over 35% in size)
How it was run: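 HepG2, 2,000 cells/well, overnight attachment; cpd or DMSO 1 hr, 37C/5% CO2; Mito-MPS dye 30 min, 37C; fluorescence monomer (490/535) and aggregate (540/590).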

[2] = qHTS assay for small molecule disruptors of the mitochondrial membrane potential - 5 hr assay (AID 651755; calls by dose curve; further: on the % scale 0 is the no-effect control and ±100 the full control effect; nearly all actives have a fitted effect of over 40% in size)
How it was run: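 HepG2 cells (2,000/well), attached overnight, exposed to compound 5 hr at 37C, then Mito-MPS dye 30 min. Fluorescence read for monomers (490/535 nm) and aggregates (540/590 nm).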

[3] = target: Tumor necrosis factor (Homo sapiens) (UniProt P01375); assay: qHTS assay to identify small molecules that stimulate Tumor Necrosis Factor-alpha (TNF-alpha) secretion (AID 651757; active means well fitted curve in the direction sought with a large enough effect in the signal ratio; the % refers to the signal ratio; further: 0% is about no effect)
How it was run: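 Read-out is HTRF, a TR-FRET sandwich of cryptate- and XL665-labeled anti-TNF-alpha antibodies detecting cytokine secreted by THP-1 cells. Cells had been incubated with test compounds at 37 C for 17 hrs beforehand.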

[4] = qHTS assay to identify small molecules that stimulate interleukin-8 (IL-8) secretion (AID 651758; active means well fitted activation curve with a large enough effect in the signal ratio; the % refers to the signal ratio; further: 0% is about no effect)
How it was run: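 THP-1 cells (2000/well) exposed to compound 16 h at 37 C; secreted IL-8 then detected by HTRF with cryptate- and XL665-labelled anti-IL-8 antibody pair after 1-3 h at room temperature.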

[5] = target: Peroxisome proliferator-activated receptor alpha (Homo sapiens) (UniProt Q07869); assay: qHTS assay for small molecule agonists of the peroxisome proliferator-activated receptor alpha (PPARalpha) signaling pathway (AID 651778); conditions: PathHunter PPARalpha complementation, chemiluminescence, 6 h; hits give high values; further: % of control where 0% means no effect
How it was run: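 Enzyme-fragment complementation assay in which ligand-bound PPARalpha translocates and forms an active enzyme that generates chemiluminescence. Cells were plated overnight, exposed to compound for 6 hr at 37 C, and then given detection reagent for 60 min at room temperature.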

[6] = target: Nuclear receptor ROR-gamma (Homo sapiens) (UniProt P51449); assay: qHTS assay for small molecule antagonists of the retinoid-related orphan receptor gamma (ROR-gamma) signaling pathway (AID 651802);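 further: luciferase reporter luminescence driven by ROR response element; series mostly up to about 92 µM; on the % scale 0 is the no-effect control and ±100 the full control effect; nearly all actives have a fitted effect of over 60% in size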
How it was run: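 CHO, TET-inducible ROR + RORE-LUC reporter, 1536-well qHTS. Compound pinned, doxycycline added, 16hr 37C/5% CO2. ONE-Glo, 30 min RT, luminescence; signal drop scored as antagonism.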

[7] = qHTS assay for small molecule agonists of the antioxidant response element (ARE) signaling pathway measured by Nrf2-dependant transcriptional activity (AID 720636; active means well fitted curve in the direction sought with a large enough effect in the repeat runs; an effect the other way counts as inactive or inconclusive; further: % of control where 0% means no effect)
How it was run: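 Quantitative HTS format in HepG2 cells stably expressing an ARE-luciferase reporter; 16 hr compound treatment at 37 C, luciferase signal detected with ONE-Glo.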

[8] = qHTS assay for small molecule antagonists of the retinoid-related orphan receptor gamma (ROR-gamma) signaling pathway - cell viability counter screen (AID 720652; active means well fitted curve in the direction sought with a large enough effect in the repeat runs; an effect the other way counts as inactive or inconclusive;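 further: series mostly up to about 92 µM; compound exposure lasted 16 hr before ATP read; on the % scale 0 is the no-effect control and ±100 the full control effect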)
How it was run: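 Luminescence from CellTiter-Glo after 30 min at room temperature reported cellular ATP as the cytotoxicity measure. Cells were the CHO reporter line with doxycycline-induced ROR-gamma expression, exposed to compound for 16 hr at 37 C.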

[9] = qHTS assay for small molecule agonists of the antioxidant response element (ARE) signaling pathway measured by Nrf2-dependant transcriptional activity - cell viability counter screen (AID 720653; active means well fitted curve in the direction sought with a large enough effect in the repeat runs; an effect the other way counts as inactive or inconclusive; further: on the % scale 0 is the no-effect control and ±100 the full control effect); conditions: ARE-bla HepG2 viability, CellTiter-Glo ATP luminescence, 16 h; hits give low values
How it was run: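 ARE-bla HepG2 cells treated with compounds for 16 h at 37C; this counter screen measures viability as intracellular ATP by CellTiter-Glo luminescence after 30 min at room temperature.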

[10] = qHTS assay for cell viability of HEK293 cells (AID 743288); conditions: ATP luminescence (CellTiter-Glo), 18 h, hits give low values; further: on the % scale 0 is the no-effect control and ±100 the full control effect; nearly all actives have a fitted effect of over 50% in size
How it was run: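 HEK293 parental, 2,000 cells/well; ≥5 h pre-incubation 37 C; pintool compound addition; 18 h, 37 C; CellTiter-Glo 30 min RT; luminescence read.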

[11] = qHTS assay for cell viability of the p53RE-bla HCT-116 cell line (AID 743292); further: on the % scale 0 is the no-effect control and ±100 the full control effect; nearly all actives have a fitted effect of over 55% in size
How it was run: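 Viability of compound-treated p53RE-bla HCT-116 cells is taken from ATP-dependent luciferase luminescence. Treatment lasts 16 h at 37 C after a 5 h settling period; detection follows 30 min at room temperature.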

[12] = target: Nuclear receptor subfamily 1 group I member 2 (Rattus norvegicus) (UniProt Q9R1A7); assay: qHTS assay for small molecule activators of the rat pregnane X receptor (rPXR) signaling pathway (AID 651751; call rule not given here; further: 0% is about no effect); conditions: rPXR reporter cells, luciferase (One-Glo), 24 h
[13] = qHTS assay for small molecule activators of the human pregnane X receptor (PXR) signaling pathway (AID 720659; call rule not given here; further: 0% is about no effect)
[14] = qHTS assay for environmental chemicals that activate the Aryl hydrocarbon Receptor (AhR) signaling pathway (AID 651777); conditions: 1A2-DRE human hepatoma cells, luciferase, 24 h; activation: hits give high values; further: % of control where 0% means no effect; nearly all actives have a fitted effect of over 15% in size
How it was run: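 Quantitative HTS in stably transfected human liver-derived cells whose luciferase gene sits downstream of the CYP1A2 promoter and dioxin response element. After 24 hr exposure at 37 C, One-Glo luminescence was measured.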

Peroxisome proliferator-activated receptor alpha (Homo sapiens), sequence (Q07869 whole entry, looked up, the tested form may be a part): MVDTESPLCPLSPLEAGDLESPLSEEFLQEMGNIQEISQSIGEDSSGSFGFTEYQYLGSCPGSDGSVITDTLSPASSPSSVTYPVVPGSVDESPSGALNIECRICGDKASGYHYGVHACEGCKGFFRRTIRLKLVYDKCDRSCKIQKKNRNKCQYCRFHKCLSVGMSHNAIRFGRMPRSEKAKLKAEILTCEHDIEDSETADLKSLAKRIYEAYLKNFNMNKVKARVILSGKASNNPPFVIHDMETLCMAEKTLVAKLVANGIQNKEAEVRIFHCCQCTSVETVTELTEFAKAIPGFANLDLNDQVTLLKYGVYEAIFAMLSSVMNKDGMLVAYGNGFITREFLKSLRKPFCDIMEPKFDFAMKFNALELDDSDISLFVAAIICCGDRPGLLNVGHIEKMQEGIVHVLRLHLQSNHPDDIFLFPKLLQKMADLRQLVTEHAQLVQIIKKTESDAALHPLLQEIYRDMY
Nuclear receptor subfamily 1 group I member 2 (Rattus norvegicus), sequence (Q9R1A7 whole entry, looked up): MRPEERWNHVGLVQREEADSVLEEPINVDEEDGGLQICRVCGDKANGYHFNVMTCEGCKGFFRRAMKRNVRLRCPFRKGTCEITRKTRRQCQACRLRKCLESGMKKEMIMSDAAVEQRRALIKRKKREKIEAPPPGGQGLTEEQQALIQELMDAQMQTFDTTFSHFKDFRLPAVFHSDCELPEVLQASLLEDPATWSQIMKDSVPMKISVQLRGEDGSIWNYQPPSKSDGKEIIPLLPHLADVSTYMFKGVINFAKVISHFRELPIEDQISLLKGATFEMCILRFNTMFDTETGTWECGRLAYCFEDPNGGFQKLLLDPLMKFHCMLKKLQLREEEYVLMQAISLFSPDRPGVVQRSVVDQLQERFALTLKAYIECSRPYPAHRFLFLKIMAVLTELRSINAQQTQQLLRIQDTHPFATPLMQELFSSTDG
Tumor necrosis factor (Homo sapiens), sequence (P01375 whole entry, looked up): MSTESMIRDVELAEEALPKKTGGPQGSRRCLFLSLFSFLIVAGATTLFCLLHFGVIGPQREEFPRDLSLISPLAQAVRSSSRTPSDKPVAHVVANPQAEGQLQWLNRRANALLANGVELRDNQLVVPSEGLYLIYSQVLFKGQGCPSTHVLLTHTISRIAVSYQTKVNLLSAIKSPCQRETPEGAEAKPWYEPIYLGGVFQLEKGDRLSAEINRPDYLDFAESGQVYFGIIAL
Nuclear receptor ROR-gamma (Homo sapiens), sequence (P51449 whole entry, looked up): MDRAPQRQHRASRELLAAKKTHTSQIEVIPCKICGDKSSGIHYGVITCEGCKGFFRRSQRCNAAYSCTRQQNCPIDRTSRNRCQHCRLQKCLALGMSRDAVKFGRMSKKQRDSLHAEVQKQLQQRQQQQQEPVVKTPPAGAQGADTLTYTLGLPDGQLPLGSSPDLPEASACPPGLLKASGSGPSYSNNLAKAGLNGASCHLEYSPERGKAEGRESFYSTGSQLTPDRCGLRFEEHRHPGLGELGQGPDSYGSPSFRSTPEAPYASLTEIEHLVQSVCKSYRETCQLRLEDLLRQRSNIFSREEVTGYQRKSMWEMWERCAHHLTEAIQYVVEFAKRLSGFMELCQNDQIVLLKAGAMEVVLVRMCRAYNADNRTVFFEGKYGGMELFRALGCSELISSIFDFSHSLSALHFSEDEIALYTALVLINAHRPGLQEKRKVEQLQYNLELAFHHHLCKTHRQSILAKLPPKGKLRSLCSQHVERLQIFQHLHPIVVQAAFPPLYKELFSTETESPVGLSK

O=Cc1ccc(Cl)cc1
inactive: Potency [1] | Potency [2] | Potency [3] | Potency [4] | max response [5] -4.56% | Potency [6] | outcome [7] | Potency [8] | max response [9] 7.47% | max response [10] -6.94% | Potency [11] | max response [12] -2.77% | outcome [13]

O=C(Cl)c1cccc([N+](=O)[O-])c1
inactive: Potency [1] | Potency [2] | Potency [3] | Potency [4] | max response [5] -2.24% | Potency [6] | outcome [7] | Potency [8] | max response [9] -1.32% | max response [10] -15.1% | Potency [11] | max response [12] -6.23% | outcome [13]

CC(=O)c1ccccc1[N+](=O)[O-]
inactive: Potency [1] | Potency [2] | Potency [3] | Potency [4] | activation [14] -0.15% | max response [5] -1% | Potency [6] | outcome [7] | max response [9] -1.99% | max response [10] 7.31% | Potency [11] | max response [12] 1.69% | outcome [13]

Cc1cc(C)c(N)cc1C
inactive: Potency [1] | Potency [2] | Potency [3] | Potency [4] | activation [14] 1.62% | max response [5] -4.75% | outcome [7] | Potency [8] | max response [9] 7.8% | max response [10] -5.87% | max response [12] 3.48% | outcome [13]

CCOC(C)(C)C
inactive: Potency [1] | Potency [2] | Potency [3] | Potency [4] | activation [14] -0.13% | max response [5] -4.96% | Potency [6] | outcome [7] | Potency [8] | max response [9] -6.47% | Potency [11] | max response [12] -4.12% | outcome [13]

BrC/C=C/CBr
inactive: Potency [1] | Potency [2] | Potency [3] | Potency [4] | activation [14] 0.145% | max response [5] 3.19% | Potency [6] | outcome [7] | Potency [8] | max response [9] -9.49% | max response [10] -11% | Potency [11] | max response [12] -0.603%

CNc1ccccc1
inactive: Potency [1] | Potency [2] | Potency [3] | Potency [4] | activation [14] 1.11% | max response [5] -7.07% | Potency [6] | outcome [7] | max response [9] -0.57% | max response [10] -6.52% | Potency [11] | max response [12] 4.02% | outcome [13]

Cc1cccc([N+](=O)[O-])c1C(=O)O
inactive: Potency [1] | Potency [2] | Potency [3] | Potency [4] | activation [14] -0.538% | max response [5] 4.5% | Potency [6] | outcome [7] | max response [9] 0.554% | max response [10] -0.404% | Potency [11] | max response [12] 12.6% | outcome [13]

Nc1nc2ccccc2[nH]1
inactive: Potency [1] | Potency [2] | Potency [3] | Potency [4] | activation [14] 11.9% | max response [5] -2.62% | outcome [7] | Potency [8] | max response [9] -4.79% | max response [10] -5.2% | Potency [11] | max response [12] 10.8% | outcome [13]

C=C(C)C(=O)OCC(C)O (stereo not given)
inactive: Potency [1] | Potency [2] | Potency [3] | Potency [4] | activation [14] 0.365% | max response [5] -1.16% | Potency [6] | outcome [7] | Potency [8] | max response [9] 7.34% | Potency [11] | max response [12] -4.2% | outcome [13]

O=C(O)c1cc(Cl)cc(Cl)c1
inactive: Potency [1] | Potency [2] | Potency [3] | Potency [4] | activation [14] 0.13% | max response [5] -2.98% | outcome [7] | max response [9] 0.662% | max response [10] 9.31% | Potency [11] | max response [12] -3.46% | outcome [13]

CC(O)COC(C)(C)C (stereo not given)
inactive: Potency [1] | Potency [2] | Potency [3] | Potency [4] | activation [14] -0.0727% | max response [5] -3.92% | Potency [6] | outcome [7] | Potency [8] | max response [9] 7.93% | Potency [11] | max response [12] 2.3% | outcome [13]

C=CC(=O)NC(C)C
inactive: Potency [1] | Potency [2] | Potency [3] | Potency [4] | activation [14] -0.429% | max response [5] -6.08% | outcome [7] | Potency [8] | max response [9] -7.91% | max response [10] -0.14% | Potency [11] | max response [12] 3.94% | outcome [13]

O=C1OC(=O)c2c(Br)c(Br)c(Br)c(Br)c21
inactive: Potency [1] | Potency [2] | Potency [3] | Potency [4] | activation [14] -1.58% and 0.554% | max response [5] 0.713% and 0.326% | outcome [7] | Potency [8] | max response [9] -8.33% and -1.37% | max response [10] 2.2% and -6.24% | Potency [11] | max response [12] -2.83% and 0.309% | outcome [13]

Cc1cc(C(=O)O)ccc1[N+](=O)[O-]
inactive: Potency [1] | Potency [2] | Potency [3] | Potency [4] | activation [14] 1.35% | max response [5] -0.276% | outcome [7] | max response [9] -1.45% | max response [10] -12% | Potency [11] | max response [12] -5.59% | outcome [13]

NC(=O)CCCCC(N)=O
inactive: Potency [1] | Potency [2] | Potency [3] | Potency [4] | activation [14] -0.919% | max response [5] -1.94% | Potency [6] | outcome [7] | Potency [8] | max response [9] -6.44% | Potency [11] | max response [12] 1.18% | outcome [13]
